Source: PubChem BioAssay (NCATS)
Results filed as inconclusive are left out. Where a call stands in place of a potency, no number is given. Values without a mark were called inactive. The source made the active and inactive calls. Calls come from the whole dose curve; as a rule, active = well fitted inhibition curve with a large enough effect; inconclusive = small, poorly fitted or top-dose-only effect; inactive = no such curve, though single readings can be large or run the other way.

assay: Primary qHTS for inhibitors of nuclear receptor binding SET domain protein 2 (NSD2) in an RCH-ACV wild type WT cells (2C) (AID 1645877); details: RCH-ACV (leukaemia line) NSD2 WT (2C) viability, CellTiter-Glo, 72 h; series mostly up to 44.9 µM; note: nearly all actives have a fitted effect of over 70% in size

Compound	Potency	outcome	activity change, negative = cell killing
O=C(C1OC1/C=C/c1ccc2c(c1)OCO2)N1CCCCC1 (stereo unspecified)	inactive		
CC1=C2CC(O)(C(C)(C)O)C(O[C@@H]3O[C@H](CO)[C@@H](O)[C@H](O)[C@H]3O)CC(C)C2CC1=O (stereo partly specified)	inactive		
C#CCCCn1cc(-c2cccc3c2N[C@@H](C)CC(=O)N3)cn1	inactive		
CC1=C2C(=O)C=C(CO)C2[C@H]2OC(=O)[C@H](C)[C@@H]2[C@@H](OC(=O)Cc2ccc(O)cc2)C1 (stereo partly specified)	inactive		
COc1cc(/C=C/C(=O)O)ccc1O[C@@H]1O[C@H](CO)[C@@H](O)[C@H](O)[C@H]1O[C@@H]1OC[C@](O)(CO)[C@H]1O	inactive		
CC(=O)O[C@@H]1[C@H](O[C@@H]2OC[C@](O)(CO)[C@H]2O)[C@@H](O[C@@H]2O[C@@H](C)[C@H](O)[C@@H](O[C@@H]3O[C@H](CO)[C@@H](O)[C@H](O)[C@H]3O)[C@H]2O)[C@H](OC(=O)[C@]23CCC(C)(C)C[C@H]2C2=CCC4[C@@]5(C)C[C@H](O)[C@H](O[C@@H]6O[C@H](C(=O)O)[C@@H](O)[C@H](O)[C@H]6O)[C@@](C)(C(=O)O)C5CC[C@@]4(C)[C@]2(C)CC3)O[C@@H]1C (stereo partly specified)		inactive [at 9.23 µM]	
COc1c(-c2ccc(O)cc2)cc(OC)c2c1oc1cc(O)c(OC3OC(CO)C(O)C3O)cc12 (stereo unspecified)	inactive		
CC(C)=CCC[C@](C)(O[C@@H]1O[C@H](CO)[C@@H](O)[C@H](O)[C@H]1O)[C@H]1CC[C@]2(C)[C@@H]1[C@H](O)CC1[C@@]3(C)CC[C@H](O)C(C)(C)C3[C@@H](O[C@@H]3O[C@H](CO)[C@@H](O)[C@H](O)[C@H]3O[C@@H]3O[C@@H](C)[C@H](O)[C@@H](O)[C@H]3O)C[C@]12C (stereo partly specified)			-9.19% [at 9.23 µM]
CC(C)C(NC(=O)c1ccc(O)cc1)C(=O)N1CCCC1C(=O)Nc1c(O)cccc1C(=O)O (stereo unspecified)	inactive		
C=C1[C@H](OC(C)=O)[C@H]2[C@@H](OC(=O)c3ccccc3)[C@@H](C)C[C@]2(O)[C@@H](OC(C)=O)[C@H](C)/C=C/C(C)(C)C(=O)[C@H](OC(C)=O)[C@H]1OC(C)=O	inactive		
COc1cc(CO)cc(OC)c1O[C@@H]1O[C@H](CO)[C@@H](O)[C@H](O)[C@H]1O	inactive		
C=CC(C)(CCC=C(C)C)O[C@@H]1O[C@H](CO)[C@@H](O)[C@H](O)[C@H]1O (stereo partly specified)	inactive		
CC1(C)CC[C@]2(C(=O)O)CC[C@]3(C)C(=CCC4[C@@]5(C)C[C@@H](O)[C@H](O)[C@](C)(CO)C5CC[C@]43C)[C@@H]2[C@@H]1O (stereo partly specified)	inactive		
CC(=O)c1[nH]cc(CCC(=O)O)c1CC(=O)O	inactive		
COC(=O)C1=COC(OC2OC(CO)C(O)C(O)C2O)C2C(C)C(OC(C)=O)C(OC(=O)c3ccccc3)C12 (stereo unspecified)	inactive		
CC1=C(CCC(C)O[C@@H]2O[C@H](CO)[C@@H](O)[C@H](O)[C@H]2O)C(C)(C)CC(O)C1 (stereo partly specified)	inactive		

Compound	Potency	outcome	activity change, negative = cell killing
COC(=O)C1=COC(O[C@@H]2O[C@H](COC(=O)/C=C/c3ccc(O)cc3)[C@@H](O)[C@H](O)[C@H]2O)C2C(CO)=CCC12 (stereo partly specified)	inactive		
CC(C)(CC(=O)N1CCCC1)NCC(=O)N1C[C@@H](F)C[C@H]1C#N	inactive		
C/C(=C\C(=O)C[C@@]12C(=O)O[C@]3(C)CC[C@H]1C[C@H]23)C(N)=O	inactive		
C[C@H]1/C=C/C=C/C=C/C=C/C=C/[C@@H](O)[C@H](C(=O)O)[C@H](O)C[C@H](O)CCC[C@H](O)C[C@H](O)C[C@H](O)[C@@H](C)C(=O)O[C@@H]1C	inactive		
C[C@@H]1CCC2C(C)(C)[C@H](O)[C@H](O)C[C@]2(C)[C@@]12Cc1c(O)cc3c(c1O2)CN(CCCC(=O)O)C3=O (stereo partly specified)	inactive		
C=C1CCC2(C(=O)OC3OC(CO)C(O)C(O)C3O)CCC3(C)C(=CCC4C5(C)CCC(OC6OC(CO)C(OC7OC(C)C(O)C(O)C7O)C(OC7OCC(O)C(O)C7O)C6O)C(C)(C)C5CCC43C)C2C1 (stereo unspecified)			-3.7% [at 9.23 µM]
C[C@H]1CC[C@@]2(OC1)O[C@H]1CC3C4CC[C@H]5C[C@@H](O)CC[C@]5(C)C4CC(=O)[C@]3(C)[C@H]1[C@@H]2C (stereo partly specified)	inactive		
COC(=O)CCC1(C)C(C(C)(C)O)C(O)CC2(C)Oc3c(C)c4c(c(OC)c3CC21)C(=O)OC4 (stereo unspecified)	inactive		
CC1=C(C(=O)OC2OC(COC3OC(CO)C(O)C(O)C3O)C(O)C(O)C2O)C(C)(C)CCC1 (stereo unspecified)	inactive		
CC(=O)[C@@H]1C[C@H](C(C)(C)O[C@@H]2O[C@H](CO)[C@@H](O)[C@H](O)[C@H]2O)CC[C@@]2(CO)OC(=O)C[C@@H]12	inactive		
CC(C)C[C@H](NC(=O)[C@@H]1O[C@H]1C(=O)O)C(=O)NCCCCN=C(N)N	inactive		
C[C@H]1CC(=O)C2=C(C1)C(O)C(O)[C@@]1(O)[C@H]2C(=O)c2cccc(O)c2[C@@H]1O (stereo partly specified)	inactive		
C=C(C(=O)O)[C@@H]1CC[C@@]2(C)CC[C@@H](O)C(=C)C2C1 (stereo partly specified)	inactive		
CC1CCC2(C(=O)O)CCC3(C)C(=CCC4C5(C)CCC(O)C(C)(C(=O)O)C5CCC43C)C2C1(C)O (stereo unspecified)	inactive		
C[C@@H]1O[C@@H](OC2C(O[C@H]3[C@H](O[C@H]4CC[C@@]5(C)C(CC[C@]6(C)C5CC=C5C7CC(C)(C)CC(O)[C@]7(C)CC[C@]56C)C4(C)C)O[C@H](C(=O)O)[C@@H](O)[C@@H]3O)OC(CO)C(O)C2O)[C@H](O)[C@H](O)[C@H]1O (stereo partly specified)		inactive [at 9.23 µM]	
